# Results from PMC11006913.
# Positions count from the first letter of the chain named.
# Columns and labels:
# Test in all cases: PBM; 200 nM protein, PBS
# Details in all cases: dsDNA, one strand shown
# HOXC10 [1] = biological target: HOXC10 (Homo sapiens, UniProt Q9NYD6 254-340)
# MSX2 [2] = biological target: MSX2 (Homo sapiens, UniProt P35548 130-214, R199I)
# HOXC10 [3] = biological target: HOXC10 (Homo sapiens, UniProt Q9NYD6 254-340, K271E)
# MSX2 [4] = biological target: MSX2 (Homo sapiens, UniProt P35548 130-214)
# MSX2 [5] = biological target: MSX2 (Homo sapiens, UniProt P35548 130-214, F161Y)
# ALX1 [6] = biological target: ALX1 (Homo sapiens, UniProt Q15699 118-204, L144V)
# HOXD13 [7] = biological target: HOXD13 (Homo sapiens, UniProt P35453 263-343, T313R)
# ALX1 [8] = biological target: ALX1 (Homo sapiens, UniProt Q15699 118-204, L144R)
# HOXD13 [9] = biological target: HOXD13 (Homo sapiens, UniProt P35453 263-343)
# HOXD13 [10] = biological target: HOXD13 (Homo sapiens, UniProt P35453 263-343, T313A)
# ALX1 [11] = biological target: ALX1 (Homo sapiens, UniProt Q15699 118-204)
# NKX2-6 = biological target: T1, NKX2-6 (Homo sapiens, UniProt A6NCS4 118-204, R150C)
# T1 sequence: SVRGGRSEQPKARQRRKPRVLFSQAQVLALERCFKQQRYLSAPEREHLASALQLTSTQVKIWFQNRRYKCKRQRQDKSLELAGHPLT
# PAX4 [12] = biological target: T2, PAX4 (Homo sapiens, UniProt O43316 9-242, R200K)
# T2 sequence: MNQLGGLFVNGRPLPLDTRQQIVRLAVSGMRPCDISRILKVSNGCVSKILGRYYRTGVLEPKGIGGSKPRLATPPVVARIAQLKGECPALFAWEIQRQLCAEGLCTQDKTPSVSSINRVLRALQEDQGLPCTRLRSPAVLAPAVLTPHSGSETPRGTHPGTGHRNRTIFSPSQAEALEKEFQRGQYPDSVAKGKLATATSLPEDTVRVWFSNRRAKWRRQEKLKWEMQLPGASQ
# PAX4 [13] = biological target: T3, PAX4 (Homo sapiens, UniProt O43316 9-242)
# T3 sequence: T2 sequence with K192R
# PAX4 [14] = biological target: T4, PAX4 (Homo sapiens, UniProt O43316 9-242, R200Q)
# T4 sequence: T2 sequence with K192Q
# PAX4 [15] = biological target: T5, PAX4 (Homo sapiens, UniProt O43316 9-242, F177V)
# T5 sequence: T2 sequence with F169V, K192R
# PAX4 [16] = biological target: T6, PAX4 (Homo sapiens, UniProt O43316 9-242, F177Y)
# T6 sequence: T2 sequence with F169Y, K192R
# PAX4 [17] = biological target: T7, PAX4 (Homo sapiens, UniProt O43316 9-242, R227W)
# T7 sequence: T2 sequence with K192R, R219W
# ALX3 [18] = biological target: ALX3 (Homo sapiens, UniProt O95076 139-225, N203Q)
# ALX3 [19] = biological target: ALX3 (Homo sapiens, UniProt O95076 139-225)
# ALX3 [20] = biological target: ALX3 (Homo sapiens, UniProt O95076 139-225, L168Q)
# ALX3 [21] = biological target: ALX3 (Homo sapiens, UniProt O95076 139-225, L168V)
# ALX3 [22] = biological target: ALX3 (Homo sapiens, UniProt O95076 139-225, N203S)
# ALX4 = ALX4 (Homo sapiens, UniProt Q9H161 200-286, Q225E)
# HOXC9 = HOXC9 (Homo sapiens, UniProt P31274 178-260, R222W)
# PRRX1 [23] = biological target: PRRX1 (Homo sapiens, UniProt P54821 80-166, F113S)
# PRRX1 [24] = biological target: PRRX1 (Homo sapiens, UniProt P54821 80-166)
# PRRX1 (Homo sapiens, UniProt P54821 80-166), sequence (P54821 80-166): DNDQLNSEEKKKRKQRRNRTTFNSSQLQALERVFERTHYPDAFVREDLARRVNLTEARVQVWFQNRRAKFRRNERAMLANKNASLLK
# HOXD13 (Homo sapiens, UniProt P35453 263-343, T313R), sequence (P35453 263-343 T313R): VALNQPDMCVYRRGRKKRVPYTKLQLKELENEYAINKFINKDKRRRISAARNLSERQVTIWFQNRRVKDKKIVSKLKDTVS
# HOXD13 (Homo sapiens, UniProt P35453 263-343, T313A), sequence (P35453 263-343 T313A): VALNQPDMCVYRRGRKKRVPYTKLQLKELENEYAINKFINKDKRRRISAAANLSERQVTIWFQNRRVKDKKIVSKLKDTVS
# HOXC10 (Homo sapiens, UniProt Q9NYD6 254-340, K271E), sequence (Q9NYD6 254-340 K271E): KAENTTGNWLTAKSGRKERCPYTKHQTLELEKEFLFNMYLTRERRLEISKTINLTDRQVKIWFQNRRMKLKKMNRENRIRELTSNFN
# HOXC10 (Homo sapiens, UniProt Q9NYD6 254-340), sequence (Q9NYD6 254-340): as the sequence (Q9NYD6 254-340 K271E) above, with E18K counted along it
# HOXD13 (Homo sapiens, UniProt P35453 263-343), sequence (P35453 263-343): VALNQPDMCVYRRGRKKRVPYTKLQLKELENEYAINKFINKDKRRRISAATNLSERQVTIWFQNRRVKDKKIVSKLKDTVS
# ALX1 (Homo sapiens, UniProt Q15699 118-204, L144R), sequence (Q15699 118-204 L144R): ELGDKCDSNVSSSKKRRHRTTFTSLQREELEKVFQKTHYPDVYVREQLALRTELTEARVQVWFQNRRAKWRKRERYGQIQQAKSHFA
# ALX3 (Homo sapiens, UniProt O95076 139-225, L168Q), sequence (O95076 139-225 L168Q): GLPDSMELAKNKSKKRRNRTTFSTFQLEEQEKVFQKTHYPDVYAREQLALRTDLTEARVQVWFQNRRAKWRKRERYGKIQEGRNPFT
# MSX2 (Homo sapiens, UniProt P35548 130-214, R199I), sequence (P35548 130-214 R199I): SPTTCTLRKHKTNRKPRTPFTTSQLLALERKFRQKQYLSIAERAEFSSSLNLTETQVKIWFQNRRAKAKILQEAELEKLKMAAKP
# ALX1 (Homo sapiens, UniProt Q15699 118-204, L144V), sequence (Q15699 118-204 L144V): as the sequence (Q15699 118-204 L144R) above, with R27V counted along it
# ALX3 (Homo sapiens, UniProt O95076 139-225, N203S), sequence (O95076 139-225 N203S): as the sequence (O95076 139-225 L168Q) above, with Q30L, N65S counted along it
# ALX4, sequence (Q9H161 200-286 Q225E): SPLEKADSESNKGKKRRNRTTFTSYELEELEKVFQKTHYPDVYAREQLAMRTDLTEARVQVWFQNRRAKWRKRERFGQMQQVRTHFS
# ALX3 (Homo sapiens, UniProt O95076 139-225, L168V), sequence (O95076 139-225 L168V): as the sequence (O95076 139-225 L168Q) above, with Q30V counted along it
# MSX2 (Homo sapiens, UniProt P35548 130-214), sequence (P35548 130-214): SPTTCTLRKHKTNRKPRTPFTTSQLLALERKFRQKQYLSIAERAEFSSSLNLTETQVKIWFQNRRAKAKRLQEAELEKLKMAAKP
# ALX3 (Homo sapiens, UniProt O95076 139-225, N203Q), sequence (O95076 139-225 N203Q): as the sequence (O95076 139-225 L168Q) above, with Q30L, N65Q counted along it
# ALX3 (Homo sapiens, UniProt O95076 139-225), sequence (O95076 139-225): as the sequence (O95076 139-225 L168Q) above, with Q30L counted along it
# MSX2 (Homo sapiens, UniProt P35548 130-214, F161Y), sequence (P35548 130-214 F161Y): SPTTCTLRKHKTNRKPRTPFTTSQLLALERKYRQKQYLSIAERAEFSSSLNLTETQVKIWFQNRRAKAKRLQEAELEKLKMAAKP
# PRRX1 (Homo sapiens, UniProt P54821 80-166, F113S), sequence (P54821 80-166 F113S): as the sequence (P54821 80-166) above, with F34S counted along it
# ALX1 (Homo sapiens, UniProt Q15699 118-204), sequence (Q15699 118-204): as the sequence (Q15699 118-204 L144R) above, with R27L counted along it
# HOXC9, sequence (P31274 178-260 R222W): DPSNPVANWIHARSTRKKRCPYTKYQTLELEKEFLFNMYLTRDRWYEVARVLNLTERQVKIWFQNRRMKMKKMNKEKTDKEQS
sequence,measurement,setting,value
AGTCGGCG,binding signal,HOXC10 [1],"10.1 upbm affinity estimate (log intensity, higher = more binding, comparable within an allelic series)"
same,binding signal,MSX2 [2],"9.6 upbm affinity estimate (log intensity, higher = more binding, comparable within an allelic series)"
same,binding signal,HOXC10 [3],"10.1 upbm affinity estimate (log intensity, higher = more binding, comparable within an allelic series)"
same,binding signal,MSX2 [4],"9.58 upbm affinity estimate (log intensity, higher = more binding, comparable within an allelic series)"
same,binding signal,MSX2 [5],"9.6 upbm affinity estimate (log intensity, higher = more binding, comparable within an allelic series)"
ATTTATAG,binding signal,HOXC10 [1],"12.2 upbm affinity estimate (log intensity, higher = more binding, comparable within an allelic series)"
same,binding signal,ALX1 [6],"8.9 upbm affinity estimate (log intensity, higher = more binding, comparable within an allelic series)"
same,binding signal,HOXD13 [7],"11.1 upbm affinity estimate (log intensity, higher = more binding, comparable within an allelic series)"
same,binding signal,ALX1 [8],"9.04 upbm affinity estimate (log intensity, higher = more binding, comparable within an allelic series)"
same,binding signal,HOXD13 [9],"12.1 upbm affinity estimate (log intensity, higher = more binding, comparable within an allelic series)"
same,binding signal,HOXC10 [3],"11.4 upbm affinity estimate (log intensity, higher = more binding, comparable within an allelic series)"
same,binding signal,HOXD13 [10],"11.9 upbm affinity estimate (log intensity, higher = more binding, comparable within an allelic series)"
same,binding signal,ALX1 [11],"9.11 upbm affinity estimate (log intensity, higher = more binding, comparable within an allelic series)"
ACCGGGCT,binding signal,HOXC10 [1],"10.1 upbm affinity estimate (log intensity, higher = more binding, comparable within an allelic series)"
same,binding signal,NKX2-6,"9.65 upbm affinity estimate (log intensity, higher = more binding, comparable within an allelic series)"
same,binding signal,HOXC10 [3],"10.1 upbm affinity estimate (log intensity, higher = more binding, comparable within an allelic series)"
CCCCACCG,binding signal,HOXC10 [1],"10.2 upbm affinity estimate (log intensity, higher = more binding, comparable within an allelic series)"
same,binding signal,PAX4 [12],"9.41 upbm affinity estimate (log intensity, higher = more binding, comparable within an allelic series)"
same,binding signal,PAX4 [13],"9.56 upbm affinity estimate (log intensity, higher = more binding, comparable within an allelic series)"
same,binding signal,PAX4 [14],"9.46 upbm affinity estimate (log intensity, higher = more binding, comparable within an allelic series)"
same,binding signal,PAX4 [15],"9.14 upbm affinity estimate (log intensity, higher = more binding, comparable within an allelic series)"
same,binding signal,HOXC10 [3],"10.1 upbm affinity estimate (log intensity, higher = more binding, comparable within an allelic series)"
same,binding signal,PAX4 [16],"9.27 upbm affinity estimate (log intensity, higher = more binding, comparable within an allelic series)"
same,binding signal,PAX4 [17],"9.33 upbm affinity estimate (log intensity, higher = more binding, comparable within an allelic series)"
TATGCGCA,binding signal,HOXC10 [1],"10.8 upbm affinity estimate (log intensity, higher = more binding, comparable within an allelic series)"
AGCTGGCG,binding signal,HOXC10 [1],"9.96 upbm affinity estimate (log intensity, higher = more binding, comparable within an allelic series)"
same,binding signal,ALX3 [18],"7.77 upbm affinity estimate (log intensity, higher = more binding, comparable within an allelic series)"
same,binding signal,HOXC10 [3],"9.94 upbm affinity estimate (log intensity, higher = more binding, comparable within an allelic series)"
same,binding signal,ALX3 [19],"7.78 upbm affinity estimate (log intensity, higher = more binding, comparable within an allelic series)"
same,binding signal,ALX3 [20],"7.68 upbm affinity estimate (log intensity, higher = more binding, comparable within an allelic series)"
same,binding signal,ALX3 [21],"7.73 upbm affinity estimate (log intensity, higher = more binding, comparable within an allelic series)"
same,binding signal,ALX3 [22],"7.86 upbm affinity estimate (log intensity, higher = more binding, comparable within an allelic series)"
CCAATAAA,binding signal,HOXC10 [1],"12.1 upbm affinity estimate (log intensity, higher = more binding, comparable within an allelic series)"
same,binding signal,ALX4,"11.4 upbm affinity estimate (log intensity, higher = more binding, comparable within an allelic series)"
same,binding signal,HOXD13 [7],"11.1 upbm affinity estimate (log intensity, higher = more binding, comparable within an allelic series)"
same,binding signal,HOXD13 [9],"12.4 upbm affinity estimate (log intensity, higher = more binding, comparable within an allelic series)"
same,binding signal,HOXC10 [3],"11.3 upbm affinity estimate (log intensity, higher = more binding, comparable within an allelic series)"
same,binding signal,HOXD13 [10],"12.2 upbm affinity estimate (log intensity, higher = more binding, comparable within an allelic series)"
same,binding signal,HOXC9,"11.1 upbm affinity estimate (log intensity, higher = more binding, comparable within an allelic series)"
CTTTATGA,binding signal,HOXC10 [1],"12.2 upbm affinity estimate (log intensity, higher = more binding, comparable within an allelic series)"
same,binding signal,PRRX1 [23],"10 upbm affinity estimate (log intensity, higher = more binding, comparable within an allelic series)"
same,binding signal,HOXD13 [7],"10.5 upbm affinity estimate (log intensity, higher = more binding, comparable within an allelic series)"
same,binding signal,HOXD13 [9],"11.8 upbm affinity estimate (log intensity, higher = more binding, comparable within an allelic series)"
same,binding signal,HOXC10 [3],"11.6 upbm affinity estimate (log intensity, higher = more binding, comparable within an allelic series)"
same,binding signal,HOXD13 [10],"11.5 upbm affinity estimate (log intensity, higher = more binding, comparable within an allelic series)"
same,binding signal,PRRX1 [24],"11.2 upbm affinity estimate (log intensity, higher = more binding, comparable within an allelic series)"
